“And” between values parts separate entries of the source, which are not always exact repeats. Identical values can stand only once. Records with an inconclusive call do not appear. More than one record can exist for a structure, and the calls need not agree. Unmarked numbers belong to inactive results. The source made the active and inactive calls. Calls follow the shape of the dose curve; as a rule, active = well fitted cell-killing curve with a large enough effect in the repeat runs; inconclusive = weak or mixed curves, or effect the other way; inactive = flat fitted curve, though single readings scatter.
Test: qHTS RealTime-Glo MT Cell Viability Assay in HEK293 cells - 40 hour (AID 1224874); also: nearly all actives have a fitted effect of over 50% in size
Settings: RealTime-Glo luminescence; max response: stronger effect = lower value
Text: U.S. Tox21 Program National Center for Advancing Translational Sciences [NCATS] NIH Chemical Genomics Center [NCGC] U.S. Environmental Protection Agency [EPA] National Institutes of Environmental Health Sciences [NIEHS] National Toxicology Program [NTP] U.S. Food and Drug Administration [FDA] Tox21 Assay Overview: Measure of cell viability is critical in the cell-base assay. Analysis of cell viability is necessary for the characterization of cell responses to cytotoxic drugs and environmental stress. A RealTime-Glo MT Cell Viability Assay to monitor cell viability in real time of continues cell culture during 40 hours of compound treatment was used to screen Tox21 10K library compounds in Hek293 cells. The RealTime-Glo MT Cell Viability Assay is a nonlytic, homogeneous, bioluminescent method to measure cell viability in real time using a simple, plate-based method. The assay involves adding NanoLuc luciferase and a cell-permeant prosubstrate to cells in culture. Viable cells reduce the proprietary prosubstrate to generate a substrate for NanoLuc luciferase. This substrate diffuses from cells into the surrounding culture medium, where it is rapidly used by the NanoLuc Enzyme to produce a luminescent signal. The signal correlates with the number of viable cells, making the assay well suited for cytotoxicity studies.
Tox21 Assay Protocol Summary: The mixture of Hek293 cell suspension and reagents were dispensed at 600cells/6 ul/well in 1536-well tissue culture treated black solid bottom plates using a Multidrop dispenser. After the assay plates were incubated at a 37 C/5% CO2 incubator for 5 hours, 23 nL of compounds dissolved in DMSO, positive and negative controls was transferred to the assay plate by a pintool work station. The plates were incubated at 37 C for 40 hours. The luminescence intensity were measured at 0h, 8h, 16h, 24h, 32h and 40h time points using ViewLux plate reader during compound treatment.
% is scaled to controls: 0 for no effect and ±100 for the full control effect; potency is read from the fitted curve at half-maximal effect.

Row | Compound | max response | Potency
1 | CCCCN(CCCC)CCCC | 6% and 4.07% | 
2 | C=CCNC(N)=S | -13.5% and 2.87% | 
3 | O=c1[nH]c(=O)n([C@H]2C[C@H](O)[C@@H](CO)O2)cc1Br | 0.308% | 
4 | O=C(O)[C@H](O)[C@@H](O)[C@H](O)[C@H](O)CO | -0.628% and 0.139% | 
5 | CCOC(=O)NNc1nncc2ccccc12 | 3.91% and 1.02% | 
6 | CCCCC(CC)COC(=O)C(C#N)=C(c1ccccc1)c1ccccc1 (stereo not given) | -27.4% | 
7 | COc1cc(Cc2cnc(N)nc2N)cc(OC)c1OC | -23% and -15.6% | 
8 | CC[C@H](C)C(=O)O[C@H]1C[C@@H](C)C=C2C=C[C@H](C)[C@H](CC[C@@H]3C[C@@H](O)CC(=O)O3)[C@H]21 | -8.74% and -19.2% | 
9 | ON=C1CCCCC1 | -0.0267% and 0.158% | 
10 | O=[N+]([O-])c1ccc(/C=C/c2ccc([N+](=O)[O-])cc2S(=O)(=O)O)c(S(=O)(=O)O)c1 | 6.57% and 8.56% | 
11 | CC1CCC(C(C)C)C(O)C1 (stereo not given) | -2.01% and 1.75% | 
12 | CCCCCCCCCCCCc1ccccc1 | 7.72% and -4.38% | 
13 | c1ccc(OCCOc2ccccc2)cc1 | -0.0252% and -0.384% | 
14 | O=C(CC(C(=O)OC1CCCCC1)S(=O)(=O)O)OC1CCCCC1 (stereo not given) | 7.94% and 16.6% | 
15 | O=C(O)CC(C(=O)O)C(CC(=O)O)C(=O)O (stereo not given) | -2.07% and -0.191% | 
16 | CCN(CC)c1ccc(C(=O)c2ccccc2C(=O)O)c(O)c1 | -1.39% and 2.11% | 
17 | CCCCCCCCC/C=C/CC1CC(=O)OC1=O (stereo not given) | -19.7% and -2.36% | 
18 | CCCCC(CC)COC(=O)CCCCC(=O)OCC(CC)CCCC (stereo not given) | -6.84% and 6.57% | 
19 | CC(O)COCC(C)O (stereo not given) | -1.78% and 1.64% | 
20 | COc1ccc(Cl)cc1C(=O)NCCc1ccc(S(=O)(=O)NC(=O)NC2CCCCC2)cc1 | -19.9% and -25.1% | 

Row | Compound | max response | Potency
21 | NNc1nncc2ccccc12 | 2.59% | 
22 | Oc1cccc2ccccc12 | -13.2% and -5.72% | 
23 | Nc1ccccc1[N+](=O)[O-] | 3.94% and 2.64% | 
24 | FC(F)(F)c1ccc(Cl)c(Cl)c1 | 1.14% and 2.54% | 
25 | c1ccc2c(c1)ccc1ccccc12 | -10.3% | 
26 | CSCCC=O | 4.41% and 31% | 
27 | OCCOCCOCCO | -0.565% and 3.8% | 
28 | COCCCOc1ccnc(CS(=O)c2nc3ccccc3[nH]2)c1C (stereo not given) | -13.3% | 9.74 µM (active)
29 | CCCCOC(=O)COc1ccc(Cl)cc1Cl | -3.14% and 1.1% | 
30 | Cc1ccc2oc(=O)ccc2c1 | -2.42% and -2.11% | 
31 | CC1=CC(=O)NS(=O)(=O)O1 | -28.6% and 3.78% | 
32 | CCc1ccc(CCOc2ccc(CC3SC(=O)NC3=O)cc2)nc1 (stereo not given) | -19% | 
33 | CCCCCCCC(=O)OC | -1.2% and 5.05% | 
34 | C=C(C)C(=O)OCCOCCOCCOC(=O)C(=C)C | -0.0416% and 6.25% | 
35 | COc1ccc2cc([C@H](C)C(=O)O)ccc2c1 | 5.06% and -0.971% | 
36 | O=C(O)CCCC[C@@H]1SC[C@@H]2NC(=O)N[C@@H]21 | 6.98% and 0.709% | 
37 | O=S(=O)(O)c1ccc2ccccc2c1 | 19.4% and -5.62% | 
38 | CCCCCC1=CCCC1=O | 5.34% and -3.52% | 
39 | CC1CCC2CC1C2(C)C (stereo not given) | -4.21% and 10.8% | 
